Screens (PubChem)
MEKK3 PB1 HTS: raises or lowers MEK5 binding to the human MEKK3 PB1 domain; bead-based flow cytometry, Alexa488-MEK5 binding to MEKK3; actives lie on both sides; 0 = blocked by unlabeled MEK5, 100 = vehicle; Q99759; hit rate 1.4% among 290,000; binding response (% of control), % at 10 µM;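 active = binding response more than 3 SD above or below the average of its plate-row segment, actives on both sides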;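 also: Alexa488 bead fluorescence after subtracting the streptavidin-only scavenger bead signal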
MEKK2 mut-MEK5: signal of MEK5 binding to mutant human MEKK2 PB1 domain | bead flow cytometry, Alexa488-MEK5 binding to MEKK2 mutant | percent response, % at 10 µM | hit rate 0.35% among 290,000; in the data active = percent response above about 24%, passing the limit was not always enough
B2AR ag: human beta-2 adrenergic receptor agonism by FAP; P07550; Am2.2-beta2AR cells, FAP receptor internalization, flow cytometry; response, % (concentration not given with the values); hit rate 0.43% among 340,000; AID 504454;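 active = response above a set limit, near 3 SD of response in nonfluorescent compounds, cut at about 42% in these data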
GRK2 aptamer HTS: human GRK2 inhibition via aptamer displacement. bead flow cytometry, FAM-aptamer displacement from GRK2. P25098. hit rate 0.59% among 330,000. AID 488847. inhibition of aptamer binding, % at 10 µM;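 active = inhibition of aptamer binding above 40%, roughly 3 SD of noise, on plates passing a quality check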;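 also: median bead fluorescence of bound FAM aptamer so fluorescent compounds give negative values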
Target sequence (P25098 whole entry, looked up): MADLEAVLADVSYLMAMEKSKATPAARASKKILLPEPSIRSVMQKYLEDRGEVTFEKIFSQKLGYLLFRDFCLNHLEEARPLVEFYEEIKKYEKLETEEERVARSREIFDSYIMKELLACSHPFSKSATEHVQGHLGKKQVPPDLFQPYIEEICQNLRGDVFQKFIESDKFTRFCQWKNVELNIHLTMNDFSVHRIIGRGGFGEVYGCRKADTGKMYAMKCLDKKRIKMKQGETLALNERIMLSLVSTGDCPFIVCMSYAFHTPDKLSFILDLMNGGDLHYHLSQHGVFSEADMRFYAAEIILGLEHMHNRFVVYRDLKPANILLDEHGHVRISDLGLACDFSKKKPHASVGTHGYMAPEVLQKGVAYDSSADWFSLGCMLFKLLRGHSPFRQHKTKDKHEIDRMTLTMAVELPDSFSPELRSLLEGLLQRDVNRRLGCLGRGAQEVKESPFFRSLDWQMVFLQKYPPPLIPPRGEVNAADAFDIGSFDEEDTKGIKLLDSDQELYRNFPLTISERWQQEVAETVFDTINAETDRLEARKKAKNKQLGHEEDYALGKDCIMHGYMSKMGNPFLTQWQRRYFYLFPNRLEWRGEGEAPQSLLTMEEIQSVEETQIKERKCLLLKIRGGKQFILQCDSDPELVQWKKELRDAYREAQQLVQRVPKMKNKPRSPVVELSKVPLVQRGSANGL
MEKK2wt PB1 HTS: raises or lowers MEK5 binding to wildtype human MEKK2 PB1 domain; binding response (% of control), % at 10 µM; Q9Y2U5; bead flow cytometry, Alexa488-MEK5 binding to MEKK2 WT; actives lie on both sides; hit rate 1.1% among 290,000; in the data active = binding response below about 67% or above about 130%
MEKK2wt confirm: raises or lowers MEK5 binding to wildtype human MEKK2, retest; binding response (% of control), % at 10 µM; bead flow cytometry, Alexa488-MEK5 binding to MEKK2 WT; actives lie on both sides; hit rate 2.4% among 5,900; shares compounds with MEKK3 PB1 HTS; in the data active = binding response below about 16% or above about 210%; inactive = in between
MEKK2mut confirm: signal of MEK5 binding to mutant human MEKK2, retest; shares compounds with MEKK3 PB1 HTS; bead flow cytometry, Alexa488-MEK5 binding to MEKK2 mutant; percent response, % at 10 µM; hit rate 2% among 5,900; in the data active = percent response mostly above about 71%, no sharp cut-off; inactive = mostly below about 38%;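 also: higher means compound restores mutant binding toward wildtype level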
MEKK3 confirm: confirmation of inhibitors of MEK5 binding to human MEKK3; binding response (% of control), % at 10 µM; AID 1894; bead flow cytometry, Alexa488-MEK5 binding to MEKK3; active compounds read low; hit rate 1.8% among 5,900; shares compounds with MEKK3 PB1 HTS;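 active = binding response below 72% of control, or above a set upper limit, though filed actives all read lower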;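 also: lower values mean stronger disruption of MEK5 binding to MEKK3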
Numbers stand for hits; - = inactive; . = no result given; [ ] = remark or other dose. Shown are actives, neighbours in structure and some others; about 2.9% of the full set was active somewhere.

SMILES	MEKK3 PB1 HTS	MEKK2 mut-MEK5	B2AR ag	GRK2 aptamer HTS	MEKK2wt PB1 HTS	MEKK2wt confirm	MEKK2mut confirm	MEKK3 confirm
COc1ccc(C(=O)C2CCCN(Cc3cnc(N4CCOCC4)s3)C2)c(OC)c1 (configuration not stated)	-	-	-	-	-	.	.	.
O=S(=O)(c1ccc(Cl)s1)N1CCCc2cccc(O)c21	-	-	-	-	-	.	.	.
Cc1nnc(SCC(=O)NCc2ccco2)[nH]c1=O	133	-	-	-	135	-	-	-
C#CCOCCOCCOCCNc1nc(N2CCN(C(=O)[C@H]([C@@H](C)CC)n3cc([C@@H](N)CC(C)C)nn3)CC2)nc(N2CCN(C(=O)[C@H](Cc3ccc(O)cc3)n3cc([C@@H](N)CC(C)C)nn3)CC2)n1	-	-	.	-	150	-	-	-
COc1ccccc1/C=C1\N=C(C(C)(C)C)OC1=O	-	-	-	-	-	.	.	.
CN(C)S(=O)(=O)c1ccc(N2CCCC2)c(C(=O)Nc2ccccc2OC(F)F)c1	-	-	-	-	-	.	.	.
COc1ccc(N2CC(C(=O)Nc3cc(C)ccn3)CC2=O)cc1 (configuration not stated)	-	-	-	-	-	.	.	.
Cc1ccc2[nH]c(C)c(/C=N/Nc3nc4ccccc4s3)c2c1	-	-	-	-	138.0	-	-	-
O=C(O)/C=C/C(=O)NC1CCCCC1	-	-	-	-	-	.	.	.
Nc1ccc2nc(Cc3ccccc3)[nH]c2c1	41[inhibitor]	-	-	-	47[inhibitor]	-	-	-
CCOC(=O)c1cc(C#N)c(SCC(=O)c2cc(C#N)c(SC)nc2C)[nH]c1=O	74[inhibitor]	-	-	-	-	-	-	-
COc1ccc(C(c2nnnn2CC2CCCO2)N2CCC(C(N)=O)CC2)cc1 (configuration not stated)	-	-	-	-	-	.	.	.
CCN1CCN(c2c(Cl)cccc2NC(=O)c2ccc3c(c2)OCCO3)CC1	48[inhibitor]	-	-	-	-	-	-	-
COc1cccc(C(=O)OCC(=O)N2CCC(Cc3ccccc3)CC2)c1OC	.	.	-	-	.	.	.	.
C#CCOCCOCCOCCNc1nc(N2CCN(C(=O)[C@H]([C@@H](C)CC)n3cc([C@@H](N)Cc4ccc(O)cc4)nn3)CC2)nc(N2CCN(C(=O)[C@H]([C@@H](C)CC)n3cc([C@@H](N)Cc4ccc(O)cc4)nn3)CC2)n1	-	-	-	-	151	-	-	-
CC1C=CCC2C(=O)N(c3ccc(OC(=O)c4cccs4)cc3)C(=O)C12 (configuration not stated)	-	-	-	-	-	.	.	.
COc1ccc(C(C)C)cc1S(=O)(=O)N1CCN(C)CC1	133	-	-	-	-	-	-	-
COc1cc(S(=O)(=O)N(Cc2cccnc2)Cc2ccco2)ccc1-n1cnnn1	80.0[inhibitor]	-	-	-	-	-	-	-
COCCCC1CCN(C(=O)c2cc(COc3ccc(C)nc3)on2)CC1	-	-	-	-	-	.	.	.
O=c1[nH]c2cc3c(cc2cc1CN(CCO)S(=O)(=O)c1ccccc1)OCCO3	130	-	-	-	-	-	-	-
COc1ccc2c(c1)C(=O)OC2CC(=O)O (configuration not stated)	9.0[inhibitor]	-	-	-	14[inhibitor]	-	-	-
CCOC(=O)c1sc(NC(=O)CSc2nc3c(c(=O)n2-c2ccc(C)cc2)SCC3)c(C(=O)OCC)c1C	71[inhibitor]	-	-	-	-	-	-	-
CC1=CC(C)(C)C(C(=O)O)C(C(=O)O)C1 (configuration not stated)	141	-	-	-	136	-	-	-
Cn1cnnc1SCC(=O)NC1CC1	.	.	-	-	.	.	.	.
Cc1cnc(C(=O)Nc2cccc(-c3nnc4n3CCCCC4)c2)cn1	-	-	-	-	-	.	.	.
SMILES	MEKK3 PB1 HTS	MEKK2 mut-MEK5	B2AR ag	GRK2 aptamer HTS	MEKK2wt PB1 HTS	MEKK2wt confirm	MEKK2mut confirm	MEKK3 confirm
Cc1cc(NC(=O)COc2ccccc2C(N)=O)no1	.	.	-	-	.	.	.	.
COc1ccc(-c2nc(CN(CC3CCC(=O)N3)C(C)C)c(C)o2)c(C)c1C (configuration not stated)	-	-	-	-	-	.	.	.
COc1ccc(CN2CCN(c3ccc(F)cc3)CC2)c(OC)c1OC	-	-	-	-	-	.	.	.
COCCNC(=S)NN=C1CCCCCC1	4.0[inhibitor]	-	-	.	7.0[inhibitor]	-	-	-
Cc1cc(Cl)ccc1NC(=O)CCC(=O)O	135	-	-	-	-	-	-	-
CCC1CCCCN1C(=O)CSC1=NN2CCCC(=O)N=C2S1 (configuration not stated)	132	-	-	-	-	-	-	-
CCOc1ccc(NC(=S)NCCCN2CCN(c3ccc(OC)cc3)CC2)cc1	-	-	-	-	140	-	-	-
COc1ccc([N+](=O)[O-])cc1N1C(=O)c2cccnc2C1=O	-	-	-	-	-	.	.	.
CCOC(=O)c1ccc(NC(=O)c2nn(CC)cc2Br)cc1	0.0[inhibitor]	-	-	-	-4.0[inhibitor]	-	-	-
C=CCn1c(=S)sc2c(=O)[nH]cnc21	133.0	-	-	-	-	-	-	-
COc1ccc(CN(C)C(=O)c2cccc(NS(=O)(=O)c3ccccc3)c2)cc1F	-	-	-	-	-	.	.	.
Cc1ccc(S(=O)(=O)N2CCOC23CCN(C(=O)C(=O)NCCC(C)C)CC3)cc1	.	.	-	-	.	.	.	.
CN(C)CCNc1nc2sc3c(c2c(=O)n1Cc1ccccc1)CCCCC3	-	-	-	.	149	-	-	-
Cc1ccc(S(=O)(=O)N(CCCO)CC(O)CON=C2c3ccccc3-c3ccccc32)cc1 (configuration not stated)	136	-	-	-	-	-	-	-
COc1ccc(NC(=O)COc2nc3ccccc3nc2N2CCOCC2)c(OC)c1	-	-	-	-	-	.	.	.
CCOC(=O)C1CCCN(S(=O)(=O)c2ccc(S(=O)(=O)N3CCCC3)cc2)C1 (configuration not stated)	.	.	-	-	.	.	.	.
Cc1ccc(Cl)cc1N1CCN(C(=O)CSc2ccsc2[N+](=O)[O-])CC1	133	-	-	-	-	-	-	-
CCC(=O)N(C)CCc1cc2c(c(OC)c1/C=N/NC(=O)c1ccc(Br)cc1)OCO2	131	-	-	-	-	-	-	-
COc1c(/C=N/NC(=O)c2ccccc2O)c(CCN(C)C(C)=O)cc2c1OCO2	134	-	-	-	-	-	-	-
CCCN1CCC(=O)N([C@H](CSc2ccc(C)cc2)c2ccccc2)CC1	-	-	-	-	157	-	-	-
CCC1=Nc2cc(C(=O)NCCCN3CCOCC3)ccc2Sc2ccccc21	-	-	-	-	-	.	.	.
CCc1nnc(SCC(=O)Nc2ccc3c(c2)OCO3)o1	-	-	-	-	-	.	.	.
CCOc1cc(S(=O)(=O)n2cnc(C)c2)ccc1Cl	148	-	-	-	-	-	-	-
CCN(CC)c1ccc2cc(-c3nc(-c4ccc(OC)cc4)cs3)c(=O)oc2c1	183.0	289.0	.	-	232.0	-	-	60.0
